# Values joined by “and” are separate entries in the source; they are usually repeats but may differ in a detail not shown here. Equal values may be shown once. Inconclusive results are not listed. Entries that show only a call come without a potency. Active and inactive are the calls of the source.
# Molecular target: Glucocorticoid receptor (Homo sapiens) (UniProt P04150)
# Test: qHTS assay for small molecule antagonists of glucocorticoid receptor signaling (AID 588533; active = well fitted inhibition curve with a large enough effect in the signal ratio, with a control signal flat, not every such curve was filed as active; the % refers to the signal ratio;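 also: cells stimulated with 2 nM dexamethasone as agonist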)
# Conditions: HeLa MMTV-bla, GRE beta-lactamase ratio, antagonist mode, 18 h; series mostly up to 76.8 µM
# Summary of the method: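 Antagonist-mode qHTS: compound titrations added to GRE-bla HeLa cells, then dexamethasone 2 nM final; 18 h, 37 C. CCF4 FRET fluorescence normalized to dexamethasone and DMSO; IC50 from Hill fit.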
# Glucocorticoid receptor (Homo sapiens), sequence (P04150 whole entry, looked up): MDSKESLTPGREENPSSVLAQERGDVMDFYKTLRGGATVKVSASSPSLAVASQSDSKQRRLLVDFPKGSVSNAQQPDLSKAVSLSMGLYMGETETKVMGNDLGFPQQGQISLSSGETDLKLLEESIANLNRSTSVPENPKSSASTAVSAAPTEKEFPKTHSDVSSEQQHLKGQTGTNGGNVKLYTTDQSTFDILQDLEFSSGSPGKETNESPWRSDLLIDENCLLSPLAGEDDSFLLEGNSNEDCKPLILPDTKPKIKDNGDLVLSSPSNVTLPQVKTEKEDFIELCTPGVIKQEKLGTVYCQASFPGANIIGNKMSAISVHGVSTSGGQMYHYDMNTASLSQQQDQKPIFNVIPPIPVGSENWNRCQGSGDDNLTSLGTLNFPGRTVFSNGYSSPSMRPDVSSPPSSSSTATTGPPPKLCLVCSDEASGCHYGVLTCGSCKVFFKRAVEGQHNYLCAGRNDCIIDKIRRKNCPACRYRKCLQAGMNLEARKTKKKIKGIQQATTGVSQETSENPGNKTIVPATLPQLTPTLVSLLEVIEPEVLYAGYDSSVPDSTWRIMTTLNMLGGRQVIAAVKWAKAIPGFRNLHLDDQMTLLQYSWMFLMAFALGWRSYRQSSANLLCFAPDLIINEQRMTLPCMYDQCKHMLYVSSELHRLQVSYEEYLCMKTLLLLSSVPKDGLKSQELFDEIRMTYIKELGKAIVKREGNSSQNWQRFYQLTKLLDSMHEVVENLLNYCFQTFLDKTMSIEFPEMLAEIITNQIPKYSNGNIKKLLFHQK
row,SMILES,Potency
1,CC(C)CCCCCCCCCCCCCCC(=O)O,inactive
2,C=CCOc1nc(OCC=C)nc(OCC=C)n1,inactive
3,CCOC(=O)c1ccccc1C,inactive
4,CCCCCCCCCCCC[N+](C)(C)C,inactive
5,CCCCCCCCCCCCN,inactive
6,CCC(O)OCCCOC (stereo unspecified),inactive
7,C=CCCCCCCCCCC,inactive
8,CCCCCCCCCCCCCCC,inactive
9,Oc1ccc(C(c2ccc(O)cc2)C(Cl)(Cl)Cl)cc1,inactive
10,CC(C)(N=C=O)c1cccc(C(C)(C)N=C=O)c1,inactive
11,CC(C)C(=O)OC(=O)C(C)C,inactive
12,CC1=CC(=O)CC(C)(C)C1,inactive
13,CCCCCCCC/C=C\CCCCCCCCO,inactive
14,CCCCCCCC[Si](OCC)(OCC)OCC,inactive
15,COc1cc(Cl)c(OC)cc1N,inactive
16,O=S(=O)(O)c1cc(S(=O)(=O)O)c2c(N=Nc3ccccc3)c(O)ccc2c1,inactive
17,CCOC(=O)C(C)Oc1ccc(Oc2nc3ccc(Cl)cc3o2)cc1 (stereo unspecified),inactive
18,O=C(O)CCCCCCC(=O)O,inactive
19,CC(C)CCCCOC(=O)c1ccccc1C(=O)OCCCCC(C)C,inactive
20,COC(OC)(C(=O)c1ccccc1)c1ccccc1,inactive
21,COC(=O)CCSCCC(=O)OC,inactive
22,CC(C)(C)[C@H](O)[C@H](Cc1ccc(Cl)cc1)n1cncn1,inactive
23,COCCOCCOCCOC,inactive
24,CCOCCOCCOC(C)=O,inactive
25,CCOCCOCCOCC,inactive
26,CCOc1ccc(NC(=O)OC(C)C)cc1OCC,inactive
27,CCCCCCC(C)(C)S,inactive
28,CC(C)Nc1nc(N)nc(Cl)n1,inactive

# Tested on: not listed separately
# Test: qHTS assay for small molecule antagonists of peroxisome proliferator-activated receptor delta signaling (AID 588535; active = well fitted inhibition curve with a large enough effect in the signal ratio, with a control signal flat, not every such curve was filed as active; the % refers to the signal ratio;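 as to max response: cells co-treated with a PPAR-delta agonist as stimulator during compound exposure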)
# Conditions: HEK293T PPARd-UAS-bla, beta-lactamase FRET ratio, 18 h; 460 nm channel
# Summary of the method: (§1)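 Reporter: UAS-bla under PPAR-delta response element, HEK293T host. Medium: 2% charcoal/dextran FBS. Dosing: titration, 18 hrs, 37 C. Detection: CCF4, 2 hrs RT, 405 ex/460 and 530 em.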
row,SMILES,max response
1,CC(C)CCCCCCCCCCCCCCC(=O)O,7.35%
2,CCCCCCCCCCCCc1ccccc1,-16.9%
3,C=CCOc1nc(OCC=C)nc(OCC=C)n1,15.5%
4,CCCCCCCCCCCC[N+](C)(C)C,-26.8%
5,CCCC/C=C\CCCCCCCCCC=O,-21.9%
6,CCCCCCCCCCCCN,-18.4%
7,CCC(O)OCCCOC (stereo unspecified),-0.797%
8,C=CCCCCCCCCCC,-16.2%
9,CCCCCCCCCCCCCCC,-0.185%
10,CC(C)(N=C=O)c1cccc(C(C)(C)N=C=O)c1,9.94%
11,CC(C)C(=O)OC(=O)C(C)C,1.13%
12,CC1=CC(=O)CC(C)(C)C1,13.3%
13,CCCCCCCC/C=C\CCCCCCCCO,8.68%
14,CCCCCCCC[Si](OCC)(OCC)OCC,2.69%
15,CCCCCCCCCCCCCCCO,-44.9%
16,COc1cc(Cl)c(OC)cc1N,-0.344%
17,O=S(=O)(O)c1cc(S(=O)(=O)O)c2c(N=Nc3ccccc3)c(O)ccc2c1,-19.3%

row,SMILES,max response
1,CC(COc1ccc(C(C)(C)C)cc1)OS(=O)OCCCl (stereo unspecified),82.6%
2,CCOC(=O)C(C)Oc1ccc(Oc2nc3ccc(Cl)cc3o2)cc1 (stereo unspecified),-2.48%
3,CCOC(=O)NCCOc1ccc(Oc2ccccc2)cc1,-16.1%
4,CC(C)CCCCOC(=O)c1ccccc1C(=O)OCCCCC(C)C,-26.8%
5,COC(OC)(C(=O)c1ccccc1)c1ccccc1,13.5%
6,CC(C)C[C@H](NC(=O)OCC1c2ccccc2-c2ccccc21)C(=O)O,59%
7,COC(=O)CCSCCC(=O)OC,13.2%
8,CC(C)(C)[C@H](O)[C@H](Cc1ccc(Cl)cc1)n1cncn1,27.4%
9,CCOC(=O)[C@H](C)Oc1ccc(Oc2nc3ccc(Cl)cc3o2)cc1,24.7%
10,CCCCCCC(O)CCCCCCCCCCC(=O)O (stereo unspecified),31.3%
11,CCOCCOCCOC(C)=O,31.4%
12,CCOCCOCCOCC,12.8%
13,CCOc1ccc(NC(=O)OC(C)C)cc1OCC,-29.8%
14,CC(C)Nc1nc(N)nc(Cl)n1,2.88% and -10.4%
15,CCC(C)OC(=O)N1CCCCC1CCO (stereo unspecified),49.3%
16,CCCCCCCCCC(=O)OC,-5.35%

# Molecular target: Peroxisome proliferator-activated receptor delta (Homo sapiens) (UniProt Q03181)
# Test: as above
# Conditions: HEK293T PPARd-UAS-bla, beta-lactamase FRET ratio, 18 h; series mostly up to 76.7 µM
# Summary of the method: as §1
# Peroxisome proliferator-activated receptor delta (Homo sapiens), sequence (Q03181 whole entry, looked up): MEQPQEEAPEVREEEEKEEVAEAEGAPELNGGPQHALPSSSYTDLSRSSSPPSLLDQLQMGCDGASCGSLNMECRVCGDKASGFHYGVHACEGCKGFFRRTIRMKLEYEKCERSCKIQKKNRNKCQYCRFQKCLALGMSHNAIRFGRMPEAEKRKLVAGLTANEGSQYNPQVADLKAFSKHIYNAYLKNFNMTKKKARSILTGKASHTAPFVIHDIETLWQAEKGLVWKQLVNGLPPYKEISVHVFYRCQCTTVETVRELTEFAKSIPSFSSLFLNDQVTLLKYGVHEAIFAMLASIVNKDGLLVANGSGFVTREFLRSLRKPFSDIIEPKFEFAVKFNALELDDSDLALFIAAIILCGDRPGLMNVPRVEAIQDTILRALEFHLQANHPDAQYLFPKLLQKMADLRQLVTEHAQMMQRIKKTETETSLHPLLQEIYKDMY
row,SMILES,Potency
1,CC(C)CCCCCCCCCCCCCCC(=O)O,inactive
2,CCCCCCCCCCCCc1ccccc1,inactive
3,C=CCOc1nc(OCC=C)nc(OCC=C)n1,inactive
4,CCCCCCCCCCCC[N+](C)(C)C,inactive
5,CCCC/C=C\CCCCCCCCCC=O,inactive
6,CCCCCCCCCCCCN,inactive
7,CCC(O)OCCCOC (stereo unspecified),inactive
8,C=CCCCCCCCCCC,inactive
9,CCCCCCCCCCCCCCC,inactive
10,CC(C)(N=C=O)c1cccc(C(C)(C)N=C=O)c1,inactive
11,CC(C)C(=O)OC(=O)C(C)C,inactive
12,CC1=CC(=O)CC(C)(C)C1,inactive
13,CCCCCCCC/C=C\CCCCCCCCO,inactive
14,CCCCCCCC[Si](OCC)(OCC)OCC,inactive
15,CCCCCCCCCCCCCCCO,inactive
16,COc1cc(Cl)c(OC)cc1N,inactive
17,O=S(=O)(O)c1cc(S(=O)(=O)O)c2c(N=Nc3ccccc3)c(O)ccc2c1,inactive
18,CC(COc1ccc(C(C)(C)C)cc1)OS(=O)OCCCl (stereo unspecified),inactive
19,CCOC(=O)C(C)Oc1ccc(Oc2nc3ccc(Cl)cc3o2)cc1 (stereo unspecified),inactive
20,CCOC(=O)NCCOc1ccc(Oc2ccccc2)cc1,inactive
21,CC(C)CCCCOC(=O)c1ccccc1C(=O)OCCCCC(C)C,inactive
22,COC(OC)(C(=O)c1ccccc1)c1ccccc1,inactive
23,COC(=O)CCSCCC(=O)OC,inactive
24,CCOC(=O)[C@H](C)Oc1ccc(Oc2nc3ccc(Cl)cc3o2)cc1,inactive
25,CCCCCCC(O)CCCCCCCCCCC(=O)O (stereo unspecified),inactive
26,CCOCCOCCOC(C)=O,inactive
27,CCOCCOCCOCC,inactive
28,CCOc1ccc(NC(=O)OC(C)C)cc1OCC,inactive
29,CC(C)Nc1nc(N)nc(Cl)n1,inactive
30,CCCCCCCCCC(=O)OC,inactive

# — PubChem BioAssay (NCATS)
